ROCK2 blocker = ROCK2 (human) kinase inhibition | O75116 | purified ROCK2, Kinase-Glo ATP depletion luminescence | inhibition, % at 6 µM | 60,000 compounds, 0.35% hits | AID 604;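 active means inhibition above the screen-wide mean inhibition plus 3 SD, cut at about 18% in these data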
PKA kinase inh = PKA (human) kinase inhibition; P17612; PKA Kemptide phosphorylation, Kinase-Glo ATP luminescence; inhibition, % at 6 µM; 65,000 compounds, 0.1% hits;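 active means inhibition above the screen-wide mean inhibition plus 3 SD, cut at about 21% in these data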
D1 allo mod = allosterically modulates the human D1 dopamine receptor | B-score at 10 µM | P21728 | AID 641 | HEK293 D1, CRE-luciferase, dopamine EC30 potentiation; actives deviate in either direction | 58,000 compounds, 5.9% hits;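 active means luminescence count or its row- and column-corrected plate score outside the 99.7% band of the plate's sample wells, on either side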
Target sequence (P21728 whole entry, looked up): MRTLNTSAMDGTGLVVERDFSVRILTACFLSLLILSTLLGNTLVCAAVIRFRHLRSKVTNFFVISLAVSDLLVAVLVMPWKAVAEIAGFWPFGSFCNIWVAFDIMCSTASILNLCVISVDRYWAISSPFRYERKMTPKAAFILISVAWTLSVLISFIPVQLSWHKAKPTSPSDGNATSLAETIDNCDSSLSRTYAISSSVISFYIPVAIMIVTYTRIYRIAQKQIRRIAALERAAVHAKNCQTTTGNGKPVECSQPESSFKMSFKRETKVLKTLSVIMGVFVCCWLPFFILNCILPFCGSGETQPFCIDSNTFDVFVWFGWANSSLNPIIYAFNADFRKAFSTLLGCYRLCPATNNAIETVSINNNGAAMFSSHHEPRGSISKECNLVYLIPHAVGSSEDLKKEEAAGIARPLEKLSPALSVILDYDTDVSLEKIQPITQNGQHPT
DAT uptake mod = modulates human dopamine transporter uptake under cocaine; LLC-PK1 hDAT cells, [14C]-dopamine uptake with cocaine IC80; actives deviate in either direction; 110,000 compounds, 1.3% hits; Q01959; B-score at 10 µM;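 active means Z score or B-score, a plate-position-corrected score, falls beyond the plate's 99.7% confidence bounds, in either direction; inactive means both scores lie inside the 99.7% bounds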
JNK3 blocker = blocks human JNK3 kinase activity. P53779. purified JNK3 kinase activity, HTS. inhibition, % at 8 µM. 60,000 compounds, 0.61% hits. AID 746; in the data active means inhibition above about 17%
A number is an active result; . = inactive; / = no result given. Only a selection was taken, and hits are over-represented in it overall.

SMILES	ROCK2 blocker	PKA kinase inh	D1 allo mod	DAT uptake mod	JNK3 blocker
COCCNc1nc(-c2cc(-c3ccc(Cl)cc3)on2)cc(C(C)C)n1	/	/	/	.	/
CC(=O)c1ccc(NC2=C(N3CCOCC3)C(=O)c3ccccc3C2=O)cc1	/	/	/	.	/
CCOC(=O)N1CCN(c2ncnc3c2[nH]c2ccc(OC)cc23)CC1	.	.	.	3.49	.
CCC(=O)Nc1ccc(C(=O)Nc2cccnc2)cc1	.	.	.	.	.
Cn1nc(-c2ccc(Cl)cc2)nc2c(=O)n(C)c(=O)nc1-2	/	/	/	-4.4	/
CN(CC(=O)NCc1cccs1)S(=O)(=O)c1cccc2nsnc12	.	.	.	-9.06	.
CCOc1ccccc1NC(=O)C1C2C=CC(C2)C1C(=O)O (configuration not stated)	/	/	/	.	/
Oc1cccc2ccc(Nc3ccccn3)nc12	.	.	-4.1	.	.
Cc1nc2c(-c3ccccc3)c(C)nn2c(C)c1CCC(=O)NCc1ccco1	.	.	-5.2	.	.
O=C(c1ccccc1CCc1ccccc1)N1CCOCC1	.	.	.	-6.81	.
COc1cc(C2N(c3ccccn3)C(=O)C3CCCN32)cc(OC)c1OC (configuration not stated)	.	.	.	-7.9	.
O=C(CSc1nnc(Cc2cccs2)n1C1CCCCC1)N1CCCc2ccccc21	.	.	.	2.23	.
CC(CCc1ccco1)NC(=O)c1cc2c(-c3ccccc3F)nn(C)c2s1 (configuration not stated)	.	.	.	2.93	.
CCOC(=O)c1cc(C#N)c(Oc2ccccc2OC)nc1-c1ccccc1	/	/	/	.	/
CCCOC(=O)C1=C(C)NC2=C(C(=O)CCC2)C1c1ccc(N(C)C)cc1 (configuration not stated)	.	.	/	.	.
Cn1c(=O)oc2cc(S(=O)(=O)NCCN3CCN(c4ccccc4F)CC3)ccc21	.	.	-5.9	.	.
Cc1[nH]c2ccccc2c1SCc1ccccc1	/	/	/	-2.68	/
Cc1ccc(-c2nc(C#N)c(NCc3ccco3)o2)cc1	.	.	.	-2.84	.
Cc1n[nH]c(C)c1S(=O)(=O)N1CCN(C2CCCCC2)CC1	/	.	.	.	/
COC(=O)CSc1cc(SCC(=O)OC)c(C#N)c(SCC(=O)OC)c1	.	.	-4.59	.	.
CCCCCC(=O)Nc1ccc(N2CCN(CC)CC2)c(Cl)c1	.	.	-4.6	.	.
O=C(NCc1cccnc1)C1CCCN(Cc2cnn(-c3ccccc3)c2-n2cccc2)C1 (configuration not stated)	/	/	/	.	/
CCCC(=O)Nc1cc(-c2cn3cccnc3n2)ccc1OC	/	.	-3.4	.	/
Cc1cccc(Cn2c(=O)c3c(nc4n3CCCN4Cc3ccccc3)n(C)c2=O)c1	.	.	.	3	.
Cc1ccnc(NC(=O)c2cccc(NS(=O)(=O)c3ccccc3C)c2)c1	/	/	/	0.47	/
SMILES	ROCK2 blocker	PKA kinase inh	D1 allo mod	DAT uptake mod	JNK3 blocker
C=CCn1c(SCc2nc(N)nc(N(C)C)n2)nnc1-c1cccnc1	.	.	-6.03	/	.
CCCCNc1oc(-c2cccs2)nc1S(=O)(=O)c1ccccc1	/	/	/	.	/
Nc1ncnc2c1nc(Sc1ccc(Cl)cc1)n2[C@@H]1O[C@@H]2COP(=O)(O)O[C@H]2[C@H]1O	/	/	/	.	/
O/C(=C\Sc1nnc(Cc2ccccc2)o1)c1ccc(F)cc1	/	/	/	.	/
CCN(CC)C(=O)Cn1nc(C)c2ccccc2c1=O	/	/	/	.	/
COC(=O)c1ccc(-n2nnnc2SCC(=O)N2CCCCC2)cc1	.	.	.	.	.
COc1ccc(-c2cn3cccnc3n2)cc1NC(=O)CC(C)C	/	.	.	.	/
Cc1nnc2sc(-c3csc4c3CCCC4)nn12	.	.	.	3.36	.
O=C(/C=C\Nc1ccc2c(c1)OCO2)c1ccccn1	.	.	-7.98	.	.
CC1CN(Cc2nc3c(c(=O)n(C)c(=O)n3C)n2Cc2ccc(Cl)cc2)CC(C)O1 (configuration not stated)	.	.	.	/	.
CC(=O)C1=C(O)C(=O)N(CCNCCO)C1c1ccccc1 (configuration not stated)	/	/	/	.	/
COc1ccc(N2CCN(C(=S)Nc3cc(C)ccc3C)CC2)cc1	/	/	/	-4.7	/
Nc1ccc2cn[nH]c2c1	23	.	.	.	.
CCCCN(CC)Cc1ccc(CNC(=O)Nc2ccc(OC)cc2OC)o1	.	.	.	.	.
CCCOC(=O)c1ccc(-n2nnnc2SCC(=O)N2CCCCC2)cc1	.	.	-3.7	.	.
CCn1cnc2c1c(=O)n(CC(=O)Nc1cc(C)on1)c(=O)n2Cc1ccccc1	.	.	.	.	.
COC(=O)C(Cc1ccccc1)NS(=O)(=O)c1ccc(F)cc1Br (configuration not stated)	/	/	/	.	/
CCOC(=O)/C(C(=O)Nc1ccccc1Cl)=C1/NC(C)(C)Cc2ccccc21	/	/	/	2.8	/
O=C(NNC(=O)C(c1ccccc1)c1ccccc1)c1cccs1	/	/	/	.	/
CCNc1nc(CC)nc2c1oc1ccccc12	/	.	/	.	/
COc1cc2c(cc1OC)-c1nnc(-c3ccco3)n1C1(CCCC1)C2	/	/	/	.	/
CC(C)C(=O)Nc1cccc(-c2cnc3ccccc3n2)c1	/	/	/	2.7	/
CCOc1cccc(SCc2noc(C(=O)NCC3CCCO3)c2C(=O)O)c1 (configuration not stated)	/	/	/	.	/
O=C1NC2=C(C(=O)c3ccccc32)C(c2ccccc2)N1 (configuration not stated)	.	.	/	.	26.9
O=C(NCc1ccc2c(c1)OCO2)c1cc2ncc(Br)cn2n1	.	.	.	-2.1	.
SMILES	ROCK2 blocker	PKA kinase inh	D1 allo mod	DAT uptake mod	JNK3 blocker
Cc1cccc(-c2nnc(SCC#N)n2-c2ccccc2)c1	.	.	.	.	.
Cc1ccc(C(c2nnnn2Cc2ccccc2)N2CCN(Cc3ccccc3)CC2)cc1 (configuration not stated)	/	/	/	.	/
CC(C)C(C(=O)N1CCN(C(=O)OC(C)(C)C)CC1)n1cc(-c2cn([C@@H](C)C(=O)N3CCN(C(=O)OC(C)(C)C)CC3)nn2)nn1 (some centres not stated)	/	/	/	.	/
O=c1[nH]c2ccccc2c2nc3ccccn3c12	.	.	.	.	47
C=CCn1c(=O)c2ccccc2n2c(SCc3cc(=O)n4ccsc4n3)nnc12	.	.	.	2.8	.
CCOC(=O)N1CCN(C(c2cccc(OC)c2)c2sc3nc(C)nn3c2O)CC1 (configuration not stated)	.	.	-6.8	.	.
CCOC(=O)CSc1nnc(Cc2ccccc2)n1-c1ccc(C)cc1	/	/	/	.	/
CCCCOc1ccc(NC(=O)C2CC=CCC2C(=O)O)cc1 (configuration not stated)	.	.	-2.64	.	.
O=C(NCCCN1CCCC1)c1cccc(N2CCCC2=O)c1	/	.	/	.	/
Cn1c(SCC(=O)N2CCCc3ccccc32)nnc1-c1c[nH]c2ccccc12	.	.	.	3.6	.
CCOC(=O)c1c(C)c(C(=O)Nc2ccccc2)c(C)n1CC	.	.	.	/	.
COc1ccccc1N(CC(=O)Nc1cc(C)on1)S(=O)(=O)c1cccs1	.	.	/	/	.
O=P(CCCCCCCCCP(=O)(c1ccccc1)c1ccccc1)(c1ccccc1)c1ccccc1	/	/	/	2.9	/
Cc1cc(C)n2cc(CSc3nnc(-c4ccccc4)o3)nc2n1	.	.	.	.	.
CC(=O)N(C)C1=C(N2CCOCC2)C(=O)c2ccccc2C1=O	/	/	/	-4.28	/
COc1cc2nc(-c3cccs3)oc(=O)c2cc1OC	.	.	5.6	.	.
COc1ccc([C@H]2/C=C\CN(Cc3ccc(N(C)C)cc3)[C@@H](C)C(=O)N2Cc2ccc(F)cc2)cc1	/	/	/	.	/
CC(=O)N1CCc2cc(S(=O)(=O)NC(CC(C)C)C(=O)Nc3cc(C)ccn3)ccc21 (configuration not stated)	.	.	-3.98	.	.
O=C(Nc1ccc2c(c1)OCCO2)C1CCN(S(=O)(=O)c2ccc(Br)s2)CC1	/	.	.	.	/

Assay outcomes: PubChem, several laboratories
